The text below walks through data of the supplement of paper PMC12494721.

Where a name gives a salt, the structure may show the parent alone.

For this experiment, the system named is Clostridium sporogenes DSM 1664. Nature of the experiment: growth (OD595) fold change vs plate DMSO controls (fold change (ratio)); higher = more growth. Conditions: incubation time: 27 h, anaerobic, 37 °C. The essentials:
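Shaken 96-well cultures in mGAM, grown anaerobically for 27 h at 37 °C, were read at 595 nm. OD came from blank-subtracted readings, corrected for background with 20 µM compound solutions in water and scaled by a calibration factor of 5. Growth is the fold change versus the plate's median DMSO control. Values average 2 biological replicates, and any fold change above 1.5 is NA.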
`CC(N)(Cc1ccc(O)c(O)c1)C(=O)O` (centres undefined) [(L) Methyldopa] (20 µM): the growth was 0.936. Consider `CN[C@@H]1[C@H](O[C@H]2[C@H](O[C@H]3[C@H](O)[C@@H](O)[C@H](N=C(N)N)[C@@H](O)[C@@H]3N=C(N)N)O[C@@H](C)[C@]2(O)C=O)O[C@@H](CO)[C@H](O)[C@H]1O` [Streptomycin sulfate] (20 µM), for which the growth came to 0.95. Then `CCOC(=O)c1ccc(OC(=O)CCCCCNC(=N)N)cc1` [Gabexate mesilate] (20 µM), with 1.07; and `NS(=O)(=O)c1cc(C(=O)O)c(NCc2ccco2)cc1Cl` [Furosemide] (20 µM), with 0.941; and `CC(C)(Oc1ccc(Cl)cc1)C(=O)O` [Clofibric acid] (20 µM), with 1.11. Then `Cc1ccc(C(C)NC(=O)[C@@H](NC(=O)OC(C)C)C(C)C)cc1` (some centres undefined) (20 µM), with 1.07; and `COC(c1ccccc1)(c1ccccc1)[C@H](Oc1nc(C)cc(C)n1)C(=O)O` [Ambrisentan] (20 µM), with 0.967. Regarding `CN1CCN(CCCN2c3ccccc3Sc3ccc(C(F)(F)F)cc32)CC1` [Trifluoperazine dihydrochloride] (20 µM), the growth was found to be 1.25. In the case of `C[N+](C)(CCOc1ccccc1)Cc1ccccc1.O=C([O-])c1cc2ccccc2cc1O` [Bephenium hydroxynaphthoate] (20 µM), the growth was determined as 0.816. Then `c1ccc2cc3c(ccc4ccccc43)cc2c1` [Benz[a]anthracene] (20 µM), with 1.13; and `C[C@H]1C[C@H]2[C@@H]3CCC4=CC(=O)C=C[C@]4(C)[C@@]3(F)[C@@H](O)C[C@]2(C)[C@@]1(O)C(=O)CO` [Betamethasone] (20 µM), with 1.02; and `NC[C@H]1O[C@H](O[C@H]2[C@H](O[C@@H]3O[C@H](CO)[C@@H](O)[C@H]3O)[C@@H](O)[C@H](N)C[C@@H]2N)[C@H](N)[C@@H](O)[C@@H]1O` [Ribostamycin sulfate salt] (20 µM), with 1.07. As for `CCOC(=O)C1=C[C@]2(CC)CCCN3CCc4c(n1c1ccccc41)[C@@H]32` [Vinpocetine] (20 µM), the figure is 0.883; as for `CCOC1O[C@H]([C@@H](COCc2ccccc2)OCc2ccccc2)[C@H](OCc2ccccc2)[C@H]1O` (some centres undefined) [Tribenoside] (20 µM), 0.917; as for `NCCCC[C@H](N[C@@H](CCc1ccccc1)C(=O)O)C(=O)N1CCC[C@H]1C(=O)O` [Lisinopril] (20 µM), 1.04. Then `CC(C)(C)NC[C@H](O)c1ccc(O)c(CO)c1` [Levalbuterol hydrochloride] (20 µM), with 0.932; and `O=C(CCCl)NCc1ccccc1` [Beclamide] (20 µM), with 1.18; and `Cc1onc(-c2ccccc2Cl)c1C(=O)N[C@@H]1C(=O)N2[C@@H]1SC(C)(C)[C@@H]2C(=O)O` [Cloxacillin sodium salt] (20 µM), with 0. For `CCN1CCCC1CNC(=O)c1cc(S(N)(=O)=O)ccc1OC` (centres undefined) [Sulpiride] (20 µM), the growth was 0.968. Then `CCOc1ccc(NC(N)=O)cc1` [(4-Ethoxyphenyl)urea] (50 µM), with 1.13; and `O=C1OC(CN2CCOCC2)CN1/N=C/c1ccc([N+](=O)[O-])o1` (centres undefined) [Furaltadone hydrochloride] (20 µM), with 0.861. Then `Cc1cc(N)c2ccccc2[n+]1CCCCCCCCCC[n+]1c(C)cc(N)c2ccccc21` [Dequalinium dichloride] (20 µM), with 0.993; and `Cc1ccc(C(=O)c2ccc(CC(=O)O)n2C)cc1` [Tolmetin sodium salt dihydrate] (20 µM), with 1.12; and `CCCSc1nc(N[C@@H]2C[C@H]2c2ccc(F)c(F)c2)c2nnn([C@@H]3C[C@H](OCCO)[C@@H](O)[C@H]3O)c2n1` [Ticagrelor] (20 µM), with 1.15.

For `CNc1ncnc2c1ncn2[C@@H]1O[C@H](CO)[C@@H](O)[C@H]1O` [N6-methyladenosine] (20 µM), the growth came out at 1.05. As for `Cc1c(N(C)CS(=O)(=O)O)c(=O)n(-c2ccccc2)n1C` [Dipyrone sodium salt] (20 µM), the figure is 1.02; as for `CN(c1nccc(=O)[nH]1)C1CCN(c2nc3ccccc3n2Cc2ccc(F)cc2)CC1` [Mizolastine] (20 µM), 1.22; as for `CC(CN(C)C)C(C)(O)Cc1ccc(Cl)cc1` (centres undefined) [Clobutinol hydrochloride] (20 µM), 0.926. With `Oc1c(Cl)cc(Cl)c2cccnc12` [Chloroxine] (20 µM), the growth was determined as 1.12. Then `CC(=O)OCC(=O)[C@@]1(O)CC[C@H]2[C@@H]3CCC4=CC(=O)CC[C@]4(C)[C@@]3(F)[C@@H](O)C[C@@]21C` [Fludrocortisone acetate] (20 µM), with 0.949. With `CC1=C(C(=O)O)N2C(=O)[C@@H](NC(=O)[C@H](N)c3ccc(O)cc3)[C@H]2SC1` [Cefadroxil] (20 µM), the growth amounted to 0.898. As for `OC[C@H]1O[C@@](CO)(O[C@H]2O[C@H](CO)[C@@H](O)[C@H](O)[C@H]2O)[C@@H](O)[C@@H]1O` [Sucrose] (50 µM), the growth amounted to 1.08. As for `CCN(CC)CCOC(=O)C(c1ccccc1)C1CCCCC1` (centres undefined) [Drofenine hydrochloride] (20 µM), the figure is 0.967; as for `CN(C)CCCN1c2ccccc2Sc2ccccc21` [Promazine hydrochloride] (20 µM), 1.02; as for `CCc1cccc(CC)c1NC(=O)CN(CC(=O)O)CC(=O)O` [Etifenin] (20 µM), 1.08. As for `CC(Cc1cccc(C(F)(F)F)c1)NCCOC(=O)c1ccccc1` (centres undefined) [Benfluorex] (20 µM), the figure is 1.08; as for `Cn1c(=O)c2c(ncn2C)n(C)c1=O` [Caffeine] (20 µM), 1.15.

Consider `O=c1[nH]c(=O)n([C@H]2C[C@H](O)[C@@H](CO)O2)cc1C(F)(F)F` [Trifluridine] (20 µM), for which the growth was 1.14.

`CCOC(=O)NNc1nncc2ccccc12` [Todralazine hydrochloride] (20 µM): the growth was determined as 0.521.
